Most compounds without a hit are left out; they make up all but 1.2% or so of the library.
PI4K2A block = blocks human PI4K2A kinase activity; actives 0.13% (n = 420,000); purified PI4K2A, ADP-Glo luminescence, 1 h; active compounds read low; Q9BTU6; activity change, negative = inhibition, % at 76.9 µM; in the data active means activity change below about -50%; inconclusive means mostly about -30% to -49%;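 further: -100% = wells without enzyme as full effect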
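PI4K2A activity was measured by ADP-Glo luminescence: enzyme (4 ug/mL stock) and phosphatidylinositol (1.2 mM stock) in Tris pH 7.5/MgCl2/EGTA/Triton X-100 buffer were reacted with ATP (300 microM stock) for one hour at ambient temperature.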
GALK inhibitor = blocks human galactokinase activity. P51570. Purified GALK, Kinase-Glo residual ATP luminescence. Potency, µM (doses to about 57.5 µM), inactives show at the top dose activity change, negative = inhibition, most hits filed as inhibitors. actives 0.007% (n = 270,000); further: potency means the concentration at half of the fitted maximal effect
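Kinase-Glo Plus luminescence measured ATP left after a 1 h room-temperature reaction. The reaction used 5 nM GALK, 100 uM galactose and 35 uM ATP at pH 8.0 (20 mM HEPES, 5 mM MgCl2, 60 mM NaCl, 1 mM DTT, 0.01% BSA).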
PKM2 act = PKM2 (human) enzyme activation | P14618 | actives 0.34% (n = 260,000) | Potency, µM (highest dose often 57.5 µM), for the others: at the top dose activation, hits mostly activators | purified PKM2, Kinase-Glo ATP luminescence, activation; response scale: 0% is enzyme alone, no compound; further: potency means the concentration at half of the fitted maximal effect; nearly all actives have a fitted effect of over 55% in size
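Purified hPK-M2 (>95% pure) converted ADP (0.1 mM final) to ATP with 0.5 mM PEP in 50 mM imidazole pH7.2, KCl, MgCl2, Tween 20, BSA; 1 h at room temperature. ATP detected by Kinase-Glo luminescence.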
TrxR1 substrate = is turned over as a substrate by rat TrxR1. actives 0.01% (n = 390,000). Potency, µM (highest dose often 114 µM), inactives show at the highest dose activity change, negative = substrate turnover. AID 588456. purified TrxR1 substrate turnover, NADPH consumption readout; further: potency means the concentration at half of the fitted maximal effect; nearly all actives have a fitted effect of over 50% in size
Target sequence (O89049 whole entry, looked up): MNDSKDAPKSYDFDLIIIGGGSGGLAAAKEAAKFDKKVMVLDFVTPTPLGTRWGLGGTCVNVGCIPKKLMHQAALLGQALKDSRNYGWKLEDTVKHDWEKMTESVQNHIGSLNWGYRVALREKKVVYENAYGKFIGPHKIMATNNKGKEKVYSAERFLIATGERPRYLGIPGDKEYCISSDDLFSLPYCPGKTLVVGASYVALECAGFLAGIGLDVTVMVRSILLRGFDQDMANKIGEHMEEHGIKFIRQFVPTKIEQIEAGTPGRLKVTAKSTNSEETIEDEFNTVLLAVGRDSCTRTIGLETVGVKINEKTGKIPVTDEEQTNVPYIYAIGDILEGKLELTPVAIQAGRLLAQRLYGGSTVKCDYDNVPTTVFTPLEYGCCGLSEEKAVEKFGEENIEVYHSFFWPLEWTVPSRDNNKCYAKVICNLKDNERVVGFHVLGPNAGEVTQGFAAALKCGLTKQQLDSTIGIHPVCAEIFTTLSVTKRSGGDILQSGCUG
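Rat TrxR1, dispensed at 90 nM, was prereduced with 400 uM NADPH (final) for 5 min at ~22 deg C, then incubated with compound 15 min before 400 uM selenite. A first-read NADPH fluorescence drop versus no-compound background flagged substrates.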
rTrxR1 inhibitor = blocks rat thioredoxin reductase 1; Potency, µM (doses to about 114 µM), for inactives: top-dose activity change, negative = inhibition, actives largely listed as inhibitors; recombinant rTrxR1, NADPH fluorescence consumption, selenite substrate; O89049; AID 588453; actives 1% (n = 390,000); further: potency means the concentration at half of the fitted maximal effect; nearly all actives have a fitted effect of over 65% in size
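Rat TrxR1 (90 nM in the dispensed reagent) was pre-reduced with 400 uM NADPH for 5 min at room temperature, then incubated with compound for 15 min. After 400 uM selenite was added, NADPH fluorescence (Ex 340/Em 450 nm) was followed for 8 min.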
Active calls of the source: *; i = inactive; u = inconclusive; x = no result given; ! = not confirmed by another sample; [ ] = remark or other dose. Unless noted, the call rests on the fitted dose curve; in most records, active means well fitted curve in the direction sought with a large enough effect; inconclusive means small, poorly fitted or top-dose-only effect, or another doubt; inactive means no such curve, though single readings can be large; an effect the other way counts as inactive or inconclusive. Unless noted, on the % scale 0 is the no-effect control and ±100 the full control effect.

SMILES | PI4K2A block | GALK inhibitor | PKM2 act | TrxR1 substrate | rTrxR1 inhibitor
CNCCc1ccc(OC)c(OC)c1 | 4.1 | 3.3% | 2.0% | 5.9%[57.1 µM] | 20µM*
OCCCc1ccc(O)c(O)c1 | -0.9 | 2.5% | 0.7% | 4.7% | 79.4µM*
CC1=NN(c2ccccc2)C(=O)/C1=C/c1c(O)[nH]c(=S)[nH]c1=O | -11.8 | -4.4% | -1.3% | u | 17.8µM*
CC(C)(C)CC(C)(C)c1ccc(O)cc1 | 1.8 | x | x | x | x
CCC1(c2ccccc2)C(=O)N(C)C(=O)N(C)C1=O | 3.2 | -2.3% | 0.7% | 2.7% | 22.0%
C=CCn1c(O)c(/C=C2/C=c3ccccc3=N2)c(=O)[nH]c1=S | -15.1 | -2.7% | 2.9% | -7.0% | 20µM*
C[N+](C)(C)CC(=O)O | -7.8 | x | x | -2.2%[57.1 µM] | 26.7µM*!
O=C(Nc1cc[c]([Sb](=[O])([OH])[OH])cc1)c1ccccc1 | x | x | x | -4.3% | u
COC(=O)COc1ccc(/C=C2\C(=O)NC(=S)N(c3ccc(C)cc3)C2=O)cc1OC | -3.0 | 7.7% | x | 0.2% | 3.98µM*
[O]=[Sb]([OH])([OH])[c]1ccccc1 | x | x | x | -1.0% | 6.31µM*
CN1C2CCC(C)(C)C1CC(OC(=O)C(O)(c1cccs1)c1cccs1)C2 (centres undefined) | 0.5 | x | x | x | x
O=C1NC(=O)N(CCC2=CCCCC2)C(=O)/C1=C/c1cccs1 | -28.0 | -6.4% | u | 3.6%[57.1 µM] | 7.94µM*
CCOC(=O)CSCCOc1ccc(C=C2C(=O)NC(=O)NC2=O)cc1OC | -7.2 | -0.8% | 4.7% | -9.6%[57.1 µM] | u
CN1C(=O)N(C)C(=O)C2(Sc3ccccc3C2=O)C1=O | -0.1 | 1.5% | 0.7% | 3.1% | 28.2µM*
COC[C@H]1OC(=O)c2coc3c2[C@@]1(C)C1=C(C3=O)C2CCC(=O)[C@@]2(C)C[C@H]1OC(C)=O (some centres undefined) | 0.9 | x | x | 14.8%[57.1 µM] | 15µM*!
CCCCCCCCCC[Si](C)(C)CCC(=O)N[C@@H](Cc1ccc(C)cc1)c1ccccc1 | x | x | x | -0.4% | 5.0%
CCOC(=O)c1c(C)n(Cc2ccc(F)cc2)c2ccc(O)cc12 | 0.6 | 3.7% | 11.2µM* | -5.0% | 20.5%
Cc1cc(/C=C2/C(=O)NC(=O)N(C)C2=O)c(C)n1-c1ccccc1 | -10.8 | -2.3% | 0.0% | 5.6% | 0.6%
COC(=O)[C@H]1C[C@@H]1[C@H](NP(=O)(c1ccccc1)c1ccccc1)c1ccccc1 | 2.0 | x | -4.5% | 4.7% | 13.4%[57.1 µM]
CN(C)[C@@H]1C(=O)C(C(N)=O)=C(O)[C@@]2(O)C(=O)C3=C(O)c4c(O)cccc4[C@@](C)(O)C3[C@H](O)C12 (some centres undefined) | -25.5 | x | x | 3.1% | 31.6µM*!
COC(=O)C1=C(C(=O)OC)C2OC1c1cc3ccccc3cc12 | 14.2 | x | x | 1.4% | 2.51µM*
CN(C)c1ccc(N=Nc2ccccc2)cc1 | x | x | x | -9.1% | 2.3%
CCOc1ccccc1N1C(=O)NC(=O)/C(=C/c2ccc3c4c(cccc24)CC3)C1=O | -20.3 | 1.4% | -0.4% | 87.3% | 22.4µM*
Cc1ccc(Cl)c(O)c1 | 1.7 | x | x | x | x
O=C(O)Cn1cc(/C=C2\C(=O)NC(=O)N(Cc3ccco3)C2=O)c2ccccc21 | u | -1.1% | 19.4% | -21.8% | 31.6µM*
SMILES | PI4K2A block | GALK inhibitor | PKM2 act | TrxR1 substrate | rTrxR1 inhibitor
COc1ccc(-c2cc(=Nc3cccc(C(=O)O)c3)c3cc(C)ccc3o2)cc1 | -6.4 | 7.0% | -1.6% | 74.3%[57.1 µM] | 20.7%[57.1 µM]
CCCN(CCC)CCc1ccc(O)c(O)c1 | 3.8 | x | x | 14.6%[57.1 µM] | 3.9%[57.1 µM]
O=C(N[C@H]1N=C(c2ccccc2F)c2cccc3c2N(CC3)C1=O)c1cc2ccccc2[nH]1 | -3.5 | x | x | x | x
COc1ccc(C[C@H]2NC[C@H](O)[C@H]2OC(C)=O)cc1 | 1.7 | x | x | 5.5% | 39.8µM*
CC(=O)N1N=C(c2cccnc2)CC1c1ccccc1O (centres undefined) | 5.0 | 0.3% | 5.01µM* | 5.0% | 19.4%[57.1 µM]
COc1cc(/C=C2/C(=O)NC(=O)N(c3ccc(C)cc3)C2=O)cc(OC)c1OC | -8.5 | 5.3% | 0.3% | 9.1% | u
CCN(CC)c1ccc(/C=C2\C(=O)NC(=O)N(Cc3ccco3)C2=O)cc1 | -28.4 | 1.6% | 9.6% | -8.1% | 28.2µM*
COc1cccc(N2C(=O)NC(=O)/C(=C/c3ccc4c5c(cccc35)CC4)C2=O)c1 | x | 0.0% | 7.8% | x | x
